This passage reports growth results from PubChem BioAssay (NCI).

Assay in all cases: NCI-60 one-dose screen, 48 h (100 = growth as untreated, 0 = no growth, -100 = all killed)
One assay relates to HT29 colon. The conditions noted are these: 10 µM unless noted.
A further assay has as its system SNB-75 CNS. The note with it: 10 µM unless noted.
For another assay, the system named is SNB-19 CNS. The note with it: 10 µM unless noted.
Another assay deals with U251 CNS. The conditions noted are these: 10 µM unless noted.
In another assay the test system is PC-3 prostate. The note with it: 10 µM unless noted.
Another assay concerns UACC-62 melanoma. The note with it: 10 µM unless noted.
In another assay the test system is LOX IMVI melanoma. The conditions noted are these: 10 µM unless noted.
Another assay relates to SK-MEL-28 melanoma. The note with it: 10 µM.
A further assay relates to SK-MEL-2 melanoma. The conditions noted are these: 10 µM unless noted.
The next assay deals with EKVX NSCLC. The note with it: 10 µM unless noted.
A further assay concerns SN12C renal. The conditions noted are these: 10 µM unless noted.
A further assay deals with UO-31 renal. The conditions noted are these: 10 µM unless noted.
In another assay the test system is TK-10 renal. The note with it: 10 µM unless noted.
The next assay deals with ACHN renal. The conditions noted are these: 10 µM unless noted.
For another assay, the system named is CAKI-1 renal. The conditions noted are these: 10 µM unless noted.
For a further assay, the system named is A498 renal. The conditions noted are these: 10 µM unless noted.
The next assay concerns CCRF-CEM leukemia. The conditions noted are these: 10 µM unless noted.
The subject of the next assay is MOLT-4 leukemia. The conditions noted are these: 10 µM unless noted.
The subject of the next assay is SR leukemia. The conditions noted are these: 10 µM unless noted.

About 83,000 compounds went through this panel and 20% of them were active in at least one assay; those are over-represented in the sample as a whole.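 The test compound was applied at a single concentration to cells in 96-well plates for 48 hours, and percent growth was recorded.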 Values without a mark were called inactive. Calls of active or inactive are those of the source. How the source made its calls: active means growth percent below 10; inactive means the rest.

Turning to `Cc1cccc(NC(=O)c2sc3nc4c(cc3c2N)CCCC4)c1C`, the growth in the assay on HT29 colon was 2.81% (active); in the assay with SNB-75 CNS it was 10.8%; in the assay on SNB-19 CNS, 26.2%; in the assay on U251 CNS, 15.1%; with PC-3 prostate, 21.2%; with UACC-62 melanoma, 38.7%. In addition, the growth in the assay with LOX IMVI melanoma was 42.3%; with SK-MEL-28 melanoma it was 68.5%; with SK-MEL-2 melanoma, 49.1%; in the assay with EKVX NSCLC it was 45.4%; in the assay on SN12C renal, 38.9%; with UO-31 renal it was 50.6%. The growth was 65.4% in the assay with TK-10 renal; 41.3% in the assay with ACHN renal; 34.8% with CAKI-1 renal; 4.01% (active) in the assay on A498 renal; 7.79% (active) in the assay with CCRF-CEM leukemia; 19.3% in the assay on MOLT-4 leukemia. Besides, the growth in the assay on SR leukemia was 34.7%.
With `COc1ccc(-c2cn[nH]c2-c2ccc(OC)c(O)c2)cc1`, the growth was 94.3% in the assay on HT29 colon; 87.6% with SNB-75 CNS; 76.5% with SNB-19 CNS; 63.1% with U251 CNS; 84% in the assay on PC-3 prostate; 66% in the assay with UACC-62 melanoma. The growth in the assay on LOX IMVI melanoma is 59.5%; in the assay on SK-MEL-28 melanoma, 89.1%; in the assay on SK-MEL-2 melanoma, 42%; with EKVX NSCLC, 84.9%; with SN12C renal, 91.3%; with UO-31 renal, 85.1%. In addition, the growth was 88.6% in the assay on TK-10 renal; 92.2% in the assay with ACHN renal; 75% in the assay with CAKI-1 renal; 59% in the assay on A498 renal; 71.9% in the assay on CCRF-CEM leukemia; 67.4% in the assay on MOLT-4 leukemia. In the assay with SR leukemia, the growth was 33.7%.
`COc1cc(/C=C/C(=O)N2c3ccccc3CC2C)c(OC)c2c1OCO2` (configuration not stated): the growth was 83.8% with HT29 colon; 97.2% in the assay with SNB-75 CNS; 96.2% in the assay with SNB-19 CNS; 87.6% in the assay on U251 CNS; 68.7% in the assay with PC-3 prostate; 84.5% with UACC-62 melanoma. For the same compound, the growth with LOX IMVI melanoma is 94.3%; in the assay with SK-MEL-28 melanoma, 90.7%; in the assay on SK-MEL-2 melanoma it was 98.6%; with EKVX NSCLC, 87.7%; in the assay with SN12C renal it was 97.1%; with UO-31 renal, 77.9%. Further, the growth was 96% with TK-10 renal; 95.7% in the assay with ACHN renal; 101% with CAKI-1 renal; 69.1% with A498 renal; 94.6% with CCRF-CEM leukemia; 84.6% with MOLT-4 leukemia. In addition, in the assay with SR leukemia, the growth is 102%.
As to `Nc1ccc(-c2nn3c(CCC(=O)c4nc5ncccc5[nH]4)nnc3s2)c(O)c1`, the growth with HT29 colon is 103%; with SNB-75 CNS it was 70.3%; with SNB-19 CNS, 88.2%; in the assay with U251 CNS, 103%; with PC-3 prostate it was 82.8%; in the assay on UACC-62 melanoma it was 92.9%. Further, the growth in the assay with LOX IMVI melanoma was 85.2%; with SK-MEL-28 melanoma, 105%; in the assay on SK-MEL-2 melanoma, 100%; with EKVX NSCLC, 98%; with SN12C renal it was 87.8%; in the assay with UO-31 renal it was 68.7%. The growth with TK-10 renal was 144%; with ACHN renal, 90.5%; in the assay with CAKI-1 renal, 70.1%; with A498 renal it was 75.3%; with CCRF-CEM leukemia, 94.1%; in the assay on MOLT-4 leukemia, 82.8%.
For `O=C1Nc2ccccc2/C1=C/c1cccs1`, the growth in the assay on HT29 colon was 110%; in the assay on SNB-75 CNS, 103%; with SNB-19 CNS, 83.2%; in the assay with U251 CNS, 83.2%; in the assay on PC-3 prostate, 92.3%; in the assay with UACC-62 melanoma, 85.9%. Besides, the growth was 93% in the assay on LOX IMVI melanoma; 102% in the assay with SK-MEL-28 melanoma; 110% with SK-MEL-2 melanoma; 73.2% in the assay on EKVX NSCLC; 89.9% with SN12C renal; 62.2% in the assay with UO-31 renal. The growth with TK-10 renal is 134%; in the assay with ACHN renal, 86.7%; with CAKI-1 renal it was 90.4%; in the assay on A498 renal it was 106%; in the assay on CCRF-CEM leukemia it was 97.2%; in the assay on MOLT-4 leukemia, 102%. For the same compound, the growth in the assay with SR leukemia was 121%.
With `NCCNc1nc2ccc(F)cc2c2c(=O)c3cc(F)ccc3sc12`, the growth was -39.5% (active) with HT29 colon; 39.9% in the assay with SNB-75 CNS; 64.6% with SNB-19 CNS; 24.1% in the assay with U251 CNS; 45% in the assay on PC-3 prostate; 84.2% with UACC-62 melanoma. Besides, the growth is -90.8% (active) in the assay on LOX IMVI melanoma; 91% in the assay with SK-MEL-28 melanoma; 91.5% in the assay with SK-MEL-2 melanoma; 75.9% in the assay with EKVX NSCLC; 46.3% in the assay on SN12C renal; 35.6% in the assay with UO-31 renal. The growth is 59.1% with TK-10 renal; 31.6% in the assay on ACHN renal; 22.5% in the assay on CAKI-1 renal; 41.2% with A498 renal; 20.7% with CCRF-CEM leukemia; 5.51% (active) in the assay on MOLT-4 leukemia.
Consider `C#CCn1cc(C=C2C(=O)N(C)C(=O)N(C)C2=O)c2cc(Cl)ccc21`, for which the growth is 118% in the assay on HT29 colon; 91.6% with SNB-75 CNS; 105% in the assay on SNB-19 CNS; 113% with U251 CNS; 103% with PC-3 prostate; 94% with UACC-62 melanoma. For the same compound, the growth in the assay with LOX IMVI melanoma is 96.8%; in the assay on SK-MEL-28 melanoma, 113%; in the assay with SK-MEL-2 melanoma, 95.5%; with EKVX NSCLC, 98.1%; in the assay on SN12C renal, 101%; with UO-31 renal, 80.1%. The growth with TK-10 renal is 106%; in the assay with ACHN renal it was 99.4%; in the assay with CAKI-1 renal it was 91.7%; with A498 renal, 70%; in the assay on CCRF-CEM leukemia, 105%; in the assay on MOLT-4 leukemia, 105%.
Turning to `O=C1c2cc(I)ccc2Oc2cc([N+](=O)[O-])ccc2N1c1ccc(Cl)cc1F`, the growth in the assay with HT29 colon was 83.9%; with SNB-75 CNS it was 75.4%; in the assay with SNB-19 CNS, 90.5%; in the assay on U251 CNS it was 79.3%; in the assay with PC-3 prostate, 78.7%; in the assay on UACC-62 melanoma, 76.8%. Besides, the growth is 86.7% in the assay on LOX IMVI melanoma; 97.3% with SK-MEL-28 melanoma; 85.4% with SK-MEL-2 melanoma; 93.5% with EKVX NSCLC; 90.8% with SN12C renal; 63.6% in the assay on UO-31 renal. For the same compound, the growth in the assay on TK-10 renal was 120%; in the assay with ACHN renal, 90.3%; in the assay on CAKI-1 renal it was 63.9%; in the assay on A498 renal, 91.4%; with CCRF-CEM leukemia, 76.8%; in the assay with MOLT-4 leukemia, 56.6%.
Take `COc1cc2c(cc1OC)C(=O)C(CC1CCN(C(=O)Nc3ccc(C)cc3)CC1)C2` (configuration not stated): the growth with HT29 colon is 107%; in the assay with SNB-75 CNS, 88.4%; in the assay with SNB-19 CNS, 95.2%; in the assay on U251 CNS, 106%; in the assay with PC-3 prostate, 88.6%; in the assay with UACC-62 melanoma it was 79.9%. The growth was 96.9% in the assay on LOX IMVI melanoma; 99.1% with SK-MEL-28 melanoma; 97.9% with SK-MEL-2 melanoma; 90.9% in the assay on EKVX NSCLC; 92.5% in the assay with SN12C renal; 60.4% in the assay on UO-31 renal. The growth with TK-10 renal was 116%; in the assay on ACHN renal it was 93.6%; in the assay on CAKI-1 renal it was 83.7%; with A498 renal, 69.4%; in the assay with CCRF-CEM leukemia, 97.8%; in the assay with MOLT-4 leukemia it was 102%. Besides, in the assay on SR leukemia, the growth was 112%.
